Measurements from PubChem BioAssay AID1851 (National Center for Advancing Translational Sciences (NCATS), 2009).
The campaign covered roughly 16,000 compounds. About 5,100 (32%) were called active. Another 25% or so got no clear call; they are omitted. Calls follow the shape of the dose curve; as a rule, active = well fitted curve in the direction sought with a large enough effect; inconclusive = small, poorly fitted or top-dose-only effect, or effect the other way; inactive = no such curve, though single readings can be large or run the other way. The list shows a part of the results.

target: Cytochrome P450 3A4 (Homo sapiens) (UniProt P08684); experiment: Cytochrome panel assay with activity outcomes; conditions: recombinant CYP, pro-luciferin dealkylation, luminescence, p450-cyp3a4; series mostly up to 57.1 µM; activity, negative = inhibition: at the top concentration
Sequence (P08684 whole entry, looked up): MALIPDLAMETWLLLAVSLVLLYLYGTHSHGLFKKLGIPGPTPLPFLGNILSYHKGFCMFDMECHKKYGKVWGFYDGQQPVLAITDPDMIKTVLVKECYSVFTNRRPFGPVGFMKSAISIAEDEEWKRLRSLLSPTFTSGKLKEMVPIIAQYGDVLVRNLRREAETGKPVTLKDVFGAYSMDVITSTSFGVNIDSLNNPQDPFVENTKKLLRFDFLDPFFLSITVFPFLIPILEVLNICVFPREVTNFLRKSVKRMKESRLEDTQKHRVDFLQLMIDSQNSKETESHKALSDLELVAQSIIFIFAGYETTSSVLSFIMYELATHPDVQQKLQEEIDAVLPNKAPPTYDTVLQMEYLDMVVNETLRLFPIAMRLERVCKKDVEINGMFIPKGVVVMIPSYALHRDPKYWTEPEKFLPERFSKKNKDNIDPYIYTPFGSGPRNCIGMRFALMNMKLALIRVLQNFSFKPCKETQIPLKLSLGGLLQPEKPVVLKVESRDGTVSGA
% is scaled to controls: 0 for no effect and ±100 for the full control effect.

activity, negative = inhibition, inactive:
N#CCCn1c(=O)c(-c2ccc(Cl)cc2)nc2cnc(N3CCOCC3)nc21 -6.31%, O=C(O)C1CCCCC1C(=O)Nc1ccccc1Cl (centres undefined) 2.92%, COC(=O)c1nnn(Cc2ccccc2)c1N -10.5%, COCCNc1cc(-c2ccccc2C)ncn1 -2.95%, CCCn1cnc2c1c(=O)n(CCCCC(C)=O)c(=O)n2C -14.5%, CCCC(O)(CCC)C(=O)NN1CCCCC1 -18.6%, C/C(C[n+]1ccccc1)=N\N=C(N)N 2.37% [at 11.4 µM], CC(=O)c1sc(N)c(C(=O)OC(C)C)c1C -29.5%, CC1CCN(CC[S-])CC1.O.O.[Cl][Pt] -1.49% [at 11.4 µM], CC(C)NC(=O)N1CCC2(CC1)CCN(C(=O)c1cnccn1)CC2 -5.47%, Clc1ncccc1-c1nc2ccccc2n1Cc1ccccc1 6.58% [at 2.29 µM], CC(=O)c1cccc(NC(=O)Oc2ccccc2)c1 14.9%, CCOC(=O)[C@H](N)/C=C(\C)CP(=O)(O)O -11.1%, N=C(N)SCCSC(=N)N -5.54% [at 11.4 µM], O=C(O)Cc1c(O)ccc2ccccc12 -10.5% [at 11.4 µM], CCC(C)n1c(NC(=O)c2ccccc2)c(C#N)c2nc3ccccc3nc21 (centres undefined) -17%, COc1ccc(/C(O)=C2/C(=O)C(=O)N(CCN3CCOCC3)C2c2ccc(C)cc2)cc1 (centres undefined) -8.55%, CN(C)c1ncc2nc(-c3ccc(F)cc3)c(=O)n(C[C@H]3CCCO3)c2n1 -4.69%, CC(=O)NC1=NN(c2ccccc2)C(=O)C1 -7.33%, COc1cc2c(cc1OC)/C(=C/C(=O)N1CCOCC1)NC(C)(C)C2 9.97%, O=C(O)Cc1cc2ccccc2nc1C(=O)O 9.42%, Cc1nnc(N(C)C(=O)c2ccccn2)s1 -5.58%, O=C(NCCN1CCCCC1)c1ccc(I)cc1 -0.633%, CC1CCC2(CC1)N=C(N)Nc1nc3ccccc3n12 (centres undefined) -19.5%, N[C@@H](Cc1nn[nH]n1)C(=O)O -2.7% [at 11.4 µM], CON(C)C(=O)c1nnc2c(n1)[nH]c1ccccc12 -23% [at 11.4 µM], Cc1nn(Cc2c(F)c(F)c(F)c(F)c2F)c(C)c1NC(=O)c1cccc(COc2ccc(Cl)cc2)c1 -20.6% [at 2.29 µM], c1cnc(Nc2nc(-c3ccc4ccccc4c3)cs2)nc1 -2.2%, COC(=O)[C@@H](NC(=O)Nc1ccc(C(C)=O)cc1)C(C)C -1.62%, c1ccc2cc(-c3cc(-c4cc(-c5ccc6ccccc6c5)on4)no3)ccc2c1 -8% [at 11.4 µM], CCCC(=O)Nc1c(C)n[nH]c1C -12.2%, O=C(O)[C@H](Cc1c[nH]c2ccccc12)N1C(=O)c2ccccc2C1=O -3.21% [at 11.4 µM], CS/C(N)=N/N=C/c1ccc([N+](=O)[O-])cc1 -16.9%, CCOC(=O)Nc1ccc(C)cc1NC(=O)OCC 4.11% [at 2.29 µM], OCCN(CO)CO -1.86% [at 11.4 µM], COc1cc(CC(=O)OC2CCOC2=O)cc(OC)c1OC (centres undefined) -12.8%, O=C(c1cc(C(F)(F)F)cc(C(F)(F)F)c1)N1CCC2(CC1)CCN(c1ccccn1)CC2 4.89%, CCCCn1c(SC(C)C(N)=O)nc2cc(C(=O)OC)ccc2c1=O (centres undefined) -24%, O=S(=O)(c1ccccc1)N1CCC2(CC1)CN(c1ncccn1)C2 3.08%, O=C1C=C(c2cccs2)CC(c2cccs2)C1n1cnc([N+](=O)[O-])c1 (centres undefined) 17.5%, NC(=O)c1cccc(N)c1 -23.9%, O=c1cnc2cnc(Oc3ccccc3)nc2n1C1CC1 -19.7%, CNC(=O)c1nnn(Cc2ccccc2)c1NC(=O)C(F)(F)F 11.1%, Cc1occc1C(=O)NNC(=O)c1ccc(F)cc1 18.8%, O=C(N[C@@]1(C(=O)O)C[C@@H]1c1ccccc1)c1ccccc1 -6.56% [at 11.4 µM], N#CCCn1c(=O)cnc2cnc(Oc3ccccc3)nc21 -17.2%, CCCNc1nc(NCC)nc(OC)n1 5.69%, CCc1cccc2c(C=C(C#N)C#N)cn(CC(=O)N3CCCCC3)c12 -27.8%, CS[C@]12C(=O)C[C@]3(C)[C@@H](CC[C@@]3(O)C(=O)CO)[C@@H]1CCC1=CC(=O)CC[C@]12C -14.7% [at 11.4 µM], Cc1ccccc1C(=O)Nc1ccc(N2CCOCC2)nc1 -27.9%, O=C(c1cc(C(F)(F)F)cc(C(F)(F)F)c1)N1CCC2(CC1)CN(Cc1ccccc1)C2 1.61%, O=C(O)[C@@H]1[C@@H](C(=O)NCc2cccnc2)[C@@H]2C=C[C@@H]1O2 -21.1% [at 11.4 µM], CN(N=O)C(=O)N[C@H]1C(O)OC(CO)[C@@H](O)[C@H]1O (some centres undefined) -11.7%, Cc1cccn2c(=O)c3cc(C(=O)N4COCC4(C)C)n(C)c3nc12 -25.8%, Cc1cc(-c2c(C)[nH]n(-c3ccccc3)c2=O)n(-c2ccccc2)n1 -9.49% [at 11.4 µM], CCN1C(=O)[C@H]2[C@H]3[C@H](O)[C@H](O)C/C(=N/NC(=O)OCc4ccccc4)[C@H]3CC[C@@H]2C1=O -12.4% [at 11.4 µM], O=C(O)c1ccc(CSc2nc3ccccc3o2)cc1 23.1%

AC50, inactive:
CCOc1ccc(C(=O)Nc2ccc(Cl)cn2)cc1Cl, C[C@H]1[C@@H](O)[C@@H](C)\C=C/C=C\C=C/C=C\C=C/C=C\C=C/[C@@H](O[C@H]2O[C@@H](C)[C@@H](O)[C@@H](N)[C@@H]2O)C[C@@H]2O[C@](O)(C[C@@H](O)C[C@@H](O)[C@@H](O)CC[C@@H](O)C[C@@H](O)CC(=O)O[C@H]1C)C[C@@H](O)[C@H]2C(=O)O (stereo in doubt), Oc1[nH]c2ccccc2c1N=Nc1ccc(C(F)(F)F)cn1

AC50, active:
COc1ccc(-c2ccc(/C=C3\C(=O)N(c4ccccc4)N=C3c3ccccc3)o2)c([N+](=O)[O-])c1 2 µM, COc1ccc(O[C@H]2C=C[C@@H](c3ccccc3)O[C@@H]2CO/N=C\[C@@H](C)[C@H](OCc2ccccc2)C(C)C)cc1 3.98 µM, N#C/C(=C/c1cccc(C(F)(F)F)c1)c1nc(CCN2C(=O)c3ccccc3C2=O)cs1 5.01 µM, COC(=O)[C@@]1(Cc2ccc(F)cc2)[C@H]2c3cc(C(=O)N4CCCC4)n(CCc4c[nH]c5ccccc45)c3C[C@H]2CN1C(=O)c1ccccc1 1 µM, CC(=O)c1cn(CC(=O)Nc2c(C)cccc2C)c2ccccc12 11.2 µM, Cc1ccc(CNC(=O)Cc2csc(Nc3nc(=S)[nH]c4ccccc34)n2)cc1 1 µM, O=C(CCN1C(=O)C2C3C=CC(C3)C2C1=O)NCCN1CCCc2ccccc21 (centres undefined) 3.98 µM, COC(=O)[C@@]1(Cc2ccccc2)[C@H]2c3cc(C(=O)N4CCCC4)n(Cc4ccc(OC)c(OC)c4)c3C[C@H]2CN1C(=O)c1ccccc1 1.26 µM, c1ccc(CNc2ncnc3ccc(-c4ccc5c(c4)OCO5)cc23)cc1 2 µM, COc1ncc2nc(-c3cccs3)c(=O)n(CCc3ccccc3)c2n1 10 µM, O=C(CSCc1cccc(Cl)c1)N/N=C/c1ccc(OCC(=O)N2CCCCC2)cc1 14.1 µM, Cc1ccc(N=C/C(C(=O)C(F)(F)F)=C(\O)c2cccs2)cc1 12.6 µM, O=C(Nc1ccc(-n2nncc2-c2ccco2)cc1)c1ccc(F)cc1 0.708 µM, Cc1cc2nc(CCN(C(=S)NCC(C)C)C3CCCC3)[nH]c2cc1C 17.8 µM, COc1ccc(Oc2ncc3nc(-c4cccs4)c(=O)n(C)c3n2)cc1 3.98 µM, c1ccc(CNc2ccnc(-c3cccnc3)n2)cc1 0.631 µM, C#CCN1C(C)=C(C(=O)OC)[C@@H](c2cccc([N+](=O)[O-])c2)C(C(=O)OCC)=C1C 3.16 µM, CCn1cnc2sc(C(=O)N3CCN(c4ccc(OC)cc4)CC3)c(C)c2c1=O 12.6 µM, Cc1noc(NS(=O)(=O)c2ccc(N/C=C\C(=O)c3ccc4c(c3)OCO4)cc2)c1C 14.1 µM, COc1ccc(N2CCC(CNC(=O)Nc3ccc(OC)cc3OC)C2)cc1 (centres undefined) 7.08 µM, COc1cccc(Sc2cc(N3CCOCC3)nc(-c3ccccc3)n2)c1 0.794 µM, O=S(=O)(c1ccccc1)N1N=C(c2cccs2)CC1c1ccc(Br)cc1 (centres undefined) 2 µM, CC(=O)N1CCN(C(=O)CC2OC(=O)c3ccccc32)CC1 (centres undefined) 12.6 µM, COc1ccc(C2C(C#N)=C(N)OC3=C2C(=O)CC(C)(C)C3)c([N+](=O)[O-])c1OC (centres undefined) 5.01 µM, Cc1cnc(CNc2ncnc3ccc(-c4ccccc4C)cc23)cn1 3.98 µM, CCCc1nc(SCC(=O)NNC(=O)C2CCCCC2)c2ccccc2n1 3.55 µM, COc1ccc(OC)c(NC(=O)CSCc2cnn(-c3ccccc3)c2-n2cccc2)c1 10 µM, COc1cc2c(cc1OC)C(c1ccc(N)cc1)=NNC(=O)C2 12.6 µM, Cc1ccc(CSc2nnc(C(F)(F)F)n2Cc2ccc(F)cc2)cc1 3.16 µM, CCn1c(CSCc2ccc(C)cc2)nnc1SCC(=O)NCc1ccccc1 7.94 µM, Cc1cccc(CNc2ccnc(-c3cccc(C#N)c3)n2)c1 1.26 µM, O=S(=O)(N/N=C\c1ccc2c(c1)OCO2)c1ccc(Cl)cc1 3.98 µM, Nc1ccc(-c2sc(N)nc2-c2ccccc2)cc1 10 µM, Cc1cc(C)c(S(=O)(=O)n2ccc(-c3ccc(OCCN(C)c4ccccn4)cc3)n2)c(C)c1 2.24 µM, CCC(=O)NC(=S)Nc1ccc(NC(=O)COc2ccc(Cl)cc2Cl)cc1 12.6 µM, CC(=C/c1ccccc1)/C=N/n1cnnc1 12.6 µM, Cc1ccc(S(=O)(=O)Oc2ccc(C3C4=C(CCCC4=O)OC4=C3C(=O)CCC4)cc2)cc1 6.31 µM, Cn1cc(-c2nc3cncnc3n(-c3ccccc3)c2=O)c2ccccc21 10 µM, COc1cc(C(=O)OC(C)C(=O)Nc2ccc3c(c2)OCO3)ccc1OCc1c(C)noc1C (centres undefined) 0.631 µM
